The results in this text go back to PubChem BioAssay (EPA / NIEHS).

As usually defined, the AC50 is the concentration at which the activity in the assay is half-maximal.

Each structure is given as a SMILES string. “And” between values parts separate entries of the source, which are not always exact repeats. Equal entries are not always repeated. Records with an inconclusive call do not appear. Where a structure was tested more than once in an assay, its records may differ in their call. The source made the active and inactive calls. Rule for the calls, unless noted: active = hit-call score of the fitted dose curve at least 0.9, where 1 is the maximum; inactive = score below 0.9.

Assay [1] in a line: IUF_NPC1b_proliferation_BrdU_72hr: Leibniz Research Institute for Environmental Medicine (IUF) 72-hour Neural Progenitor Cell Bromodeoxyuridine (BrdU) Proliferation Assay (NPC1b) (AID 2284207). The procedure, abridged:
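hNPC spheres (primary, GW 16-19 fetal cortex), single sphere/well, EGF+FGF medium; 72 h compound, no renewal; BrdU pulse last 16 h; luminescent ELISA; activity vs DMSO baseline; growth-factor withdrawal as positive control.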

Assay [2] in a line: IUF_NPC1a_proliferation_area_72hr: Leibniz Research Institute for Environmental Medicine (IUF) 72-hour Neural Progenitor Cell Proliferation Area Assay (NPC1a) (AID 2284208). The method in brief:
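Spheres of 0.3 mm are plated singly in growth-factor medium and exposed from day 0. After three days at 37C and 5% CO2, sphere area is measured by phase contrast imaging, with activity referenced to DMSO.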

Assay [3] is described as follows: IUF_NPC1_viability_72hr: Viability Assessment at 72 hours in the Leibniz Research Institute for Environmental Medicine (IUF) Neural Progenitor Cell Proliferation Assay (NPC1) (AID 2284209). The method in brief: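 Each well receives one 0.3 mm progenitor sphere from fetal brain cortex; test chemical is added at plating and left three days. Viability comes from alamar blue fluorescence, multiplexed with LDH and BrdU readouts in the same well.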

The nature of assay [4]: CCTE_Mundy_HCI_Cortical_Synap_Neur_Matur_NeuriteSpotCountPerNeuriteLength: CCTE's Synaptogenesis and Neurite Maturation Assay in rat cortical cells for Neurite Spot Count per Neurite Length, Mundy Lab (AID 2284210). The method in brief:
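Rat primary cortical cultures, glia arrested with AraC at DIV 5, were dosed with media change at DIV 7 and fixed at DIV 12. Synaptophysin puncta per MAP2-labelled neurite length were quantified by high-content imaging versus DMSO.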

Assay [5] is described as follows: CCTE_Mundy_HCI_Cortical_Synap_Neur_Matur_BPCount: CCTE's Synaptogenesis and Neurite Maturation Assay in rat cortical cells for Branch Point Count, Mundy Lab (AID 2284211). The method in brief:
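Branch point number is quantified by automated imaging of fluorescently labelled neurites and synapses in rat primary cortical neurons exposed from DIV 7 to DIV 12. Activity is analysed relative to DMSO negative control.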

Assay [6] in a line: CCTE_Mundy_HCI_Cortical_NOG_NeuriteCount: CCTE's Neurite Outgrowth Assay in rat cortical cells for Neurite Count, Mundy Lab (AID 2284212).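 Note: cells fixed about two days after chemical exposure began.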 The procedure, abridged: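 Neurite number per cell from high-content imaging of betaIII-tubulin immunostaining, with Hoechst nuclear counterstain.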
Assay [7] is described as follows: CCTE_Mundy_HCI_Cortical_NOG_NeuriteLength: CCTE's Neurite Outgrowth Assay in rat cortical cells for Neurite Length, Mundy Lab (AID 2284213).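 For AC50: neurites imaged about 48 to 50 h after chemical exposure began.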 The procedure, abridged:
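Neurite length was read by high-content imaging of βIII-tubulin-labelled neurites in rat primary cortical cultures. Activity was fitted relative to DMSO.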

Assay [8] in a line: CCTE_Mundy_HCI_Cortical_Synap_Neur_Matur_NeuriteLength: CCTE's Synaptogenesis and Neurite Maturation Assay in rat cortical cells for Neurite Length, Mundy Lab (AID 2284214). The procedure, abridged:
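Neurite length in rat primary cortical cultures is imaged after MAP2, synaptophysin and Hoechst staining. Dosing starts DIV 7, ending DIV 12; DMSO serves as negative control and baseline.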

Assay [9] in a line: CCTE_Mundy_HCI_Cortical_Synap_Neur_Matur_NeuriteSpotCountPerNeuron: CCTE's Synaptogenesis and Neurite Maturation Assay in rat cortical cells for Neurite Spot Count per Neuron Count, Mundy Lab (AID 2284215). The procedure, abridged: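 Rat cortical primary cultures; AraC DIV 5 to arrest glia; dosing + media change DIV 7; fixed DIV 12. Anti-MAP2/anti-synaptophysin, Hoechst nuclei; HCI puncta count per neuron, positive fitting direction vs DMSO.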

Assay [10] is described as follows: CCTE_Mundy_HCI_Cortical_Synap_Neur_Matur_SynapseCount: CCTE's Synaptogenesis and Neurite Maturation Assay in rat cortical cells for Synapse Count, Mundy Lab (AID 2284218). The method in brief: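 Synapse count per neuron is measured in rat cortical neurons exposed to chemicals between DIV 7 and DIV 12, with glial growth arrested by AraC at DIV 5. Synaptophysin and MAP2 staining is imaged automatically; activity is fitted relative to DMSO.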

Assay [11] can be described thus: CCTE_Mundy_HCI_hN2_NOG_NeuriteCount: CCTE's Neurite Outgrowth Assay in human hN2 cells for Neurite Count, Mundy Lab (AID 2284219; active = hit-call score of the fitted dose curve at least 0.9, where 1 is the maximum). The procedure, abridged:
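In this morphology assay, hNP1-derived neurons received test chemical 2 h post-plating and were fixed two days later in warm paraformaldehyde/sucrose containing Hoechst 33342. Neurites, labelled by rabbit anti-βIII-tubulin (1:800) and Alexa Fluor-488 (1:500), were counted automatically.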

Assay [12] in a line: CCTE_Mundy_HCI_hN2_NOG_NeuriteLength: CCTE's Neurite Outgrowth Assay in human hN2 cells for Neurite Length, Mundy Lab (AID 2284220; active = hit-call score of the fitted dose curve at least 0.9, where 1 is the maximum). The procedure, abridged:
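Using βIII-tubulin immunofluorescence and Hoechst nuclear counterstain, this component quantifies neurite length in hNP1-derived neurons.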

A short description of assay [13]: CCTE_Mundy_HCI_Cortical_Synap_Neur_Matur_CellBodySpotCount: CCTE's Synaptogenesis and Neurite Maturation Assay in rat cortical cells for Cell Body Spot Count, Mundy Lab (AID 2284223). The procedure, abridged:
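Rat cortical neurons; AraC @ DIV 5; dose + media change DIV 7; fix DIV 12; anti-MAP2/anti-synaptophysin IF, Hoechst; HCI count of soma synaptophysin puncta/neuron; DMSO = negative control.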

Assay [14] can be described thus: CCTE_Mundy_HCI_hNP1_Pro_ResponderAvgInten: CCTE's Proliferation Assay in human neuroprogenitor cells, Mundy Lab (AID 2284224; active = hit-call score of the fitted dose curve at least 0.9, where 1 is the maximum;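 note: human neural progenitor cells hNP1 derived from WA09 embryonic stem cells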). The method in brief: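 Human neuroprogenitors (hNP1, WA09 lineage) receive test chemical after 40 to 44 hours of attachment. A four-hour BrdU pulse begins twenty hours later, followed by fixation and high content imaging; signal is referenced to DMSO controls.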

Assay [15] is described as follows: UKN4_HCS_LUHMES_neurite_outgrowth: University of Konstanz (UKN) Leist Lab Neurite Outgrowth Assay in human LUHMES cells (UKN4) (AID 2284206). The note with it: actives raise or lower the signal. The method in brief:
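2-day-differentiated LUHMES, 24 h cpd exposure, live calcein-AM + H-33342 stain, HCS fluorescence imaging of neurite area; DMSO = baseline, bidirectional fit.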

The nature of assay [16]: TAMU_PeakParms_SingleDonor1434_Chronotropy: Texas A&M University (TAMU) 1.5-hr Human Induced Pluripotent Stem Cell (iPSC)-derived Cardiomyocytes Calcium (Ca+2) Flux Assay for Cardiotoxicity: Chronotropy (changes in peak frequency) (AID 2284217). The note with it: actives raise or lower the signal. The procedure, abridged: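 Beat rate, as mean Ca2+-flux peak frequency, was read from donor 1434 iPSC cardiomyocytes 90 min after exposure to 0.2–100 uM test chemical (0.5% DMSO). Wells that stopped beating were excluded; EC05 from bidirectional DMSO-referenced fitting.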

`COP(=O)(NC(C)=O)SC` (configuration not stated): the compound was called inactive in assay [1], in [2], in assay [3], in assay [4], in assay [5] and in [6]. Besides, the call in assay [7], in assay [8], in [9], in assay [10], in assay [11] and in assay [12] was inactive. Moreover, the result in assay [13] was inactive.
For the compound `CSC1=N[C@@](C)(c2ccccc2)C(=O)N1Nc1ccccc1`, the call in assay [1], in assay [2], in assay [3], in assay [4], in assay [5] and in assay [6] was inactive. The outcome in [7], in assay [8], in assay [9], in assay [10], in [13] and in assay [14] was inactive.
Turning to `CC[C@H](C)[C@H]1O[C@]2(C=C[C@@H]1C)C[C@@H]1C[C@@H](C/C=C(\C)[C@@H](O[C@H]3C[C@H](OC)[C@@H](O[C@H]4C[C@H](OC)[C@@H](NC)[C@H](C)O4)[C@H](C)O3)[C@@H](C)/C=C/C=C3\CO[C@@H]4[C@H](O)C(C)=C[C@@H](C(=O)O1)[C@]34O)O2`, the AC50 is 1.79 µM (active) in [15]; 25 µM (active) and 1.71 µM (active) in assay [1]; 5.17 µM (active) and 2.01 µM (active) in [2]; 6.92 µM (active) and 2.51 µM (active) in assay [3]; 587 nM (active) and 1 µM (active) in assay [4]; 428 nM (active) and 668 nM (active) in assay [5]. The AC50 in assay [6] is 1.47 µM (active) and 1.53 µM (active); in assay [7], 1.24 µM (active) and 1.58 µM (active); in [8] it was 387 nM (active) and 828 nM (active); in assay [9] it was 441 nM (active) and 565 nM (active); in [10], 522 nM (active) and 658 nM (active); in assay [13] it was 1.12 µM (active) and 1.1 µM (active). Besides, in assay [14], the compound was classed as inactive.
For `COP(=O)(OC)C(O)C(Cl)(Cl)Cl` (configuration not stated), the compound was called inactive in assay [1], in assay [2], in assay [3], in assay [4], in assay [6] and in assay [7]. Besides, the AC50 in assay [5] is 26.8 µM (active); in assay [8] it was 36.9 µM (active); in assay [9], 50 µM (active); in assay [10] it was 50 µM (active); in assay [14], 50 µM (active).
As for `COP(=O)(OC)OC(Br)C(Cl)(Cl)Br` (configuration not stated), the AC50 in [1] is 50.1 µM (active); in [2] it was 26.6 µM (active); in assay [5] it was 50 µM (active) and 27.8 µM (active); in [6] it was 31.5 µM (active) and 30.7 µM (active); in assay [7] it was 29.4 µM (active) and 20.6 µM (active); in assay [8] it was 32.5 µM (active) and 41.6 µM (active). Besides, the AC50 is 50 µM (active) and 10.7 µM (active) in assay [9]; 23.2 µM (active) and 9.92 µM (active) in [10]; 9.92 µM (active) in [13]; 14 µM (active) and 16.7 µM (active) in assay [14]. Also, the compound was classed as inactive in assay [3], in [4] and in assay [13].
As to `C[N+]1(C)CCCCC1`, the outcome in assay [1], in assay [2], in assay [3], in assay [4], in assay [5] and in [6] was inactive. In addition, the call in assay [7], in assay [8], in assay [9], in [10] and in assay [13] was inactive.
In the case of `CCOP(=S)(OCC)Oc1ccc([N+](=O)[O-])cc1`, the AC50 was 20.9 µM (active) in assay [4]; 2.98 µM (active) in assay [5]; 23.7 µM (active) in assay [6]; 15 µM (active) in assay [8]; 15 µM (active) in assay [9]; 15 µM (active) in [10]. Besides, the outcome in assay [7], in assay [16] and in [13] was inactive.
